From paper PMC5540273 (PLoS ONE, 2017)

Columns and labels:
Details in all cases: concentration: 1 μM, replicates: in singlicate; n = 1
EPHB4 = system: EPHB4
EPHB6 = system: EPHB6
ERBB2 = system: ERBB2
ERBB3 = system: ERBB3
ERBB4 = system: ERBB4
ERK1 = system: T1, ERK1
T1 construct: gene MAPK3

ERK2 = system: T2, ERK2
T2 construct: gene MAPK1

ERK3 = system: T3, ERK3
T3 construct: gene MAPK6

ERK4 = system: T4, ERK4
T4 construct: gene MAPK4

ERK5 = system: T5, ERK5
T5 construct: gene MAPK7
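Note: KINOMEscan kinase panel screen.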

Row | Compound | %Inh (EPHB4) [%] | %Inh (EPHB6) [%] | %Inh (ERBB2) [%] | %Inh (ERBB3) [%] | %Inh (ERBB4) [%] | %Inh (ERK1) [%] | %Inh (ERK2) [%] | %Inh (ERK3) [%] | %Inh (ERK4) [%] | %Inh (ERK5) [%]
1 | Cc1c(Cn2c(C)c(C)n3c(=O)cc(N4CCOCC4)nc23)cccc1C(F)(F)F [GSK2328680] | 14 | 0 | 0 | 16 | 4 | 0 | 0 | 8 | 0 | 0
2 | Cl.Cl.Cl.N#Cc1ccc(CCNc2nccc(-c3cccc(CN4CCNCC4)c3)n2)cc1 [GSK2137462] | 16 | 1 | 0 | 0 | 0 | 0 | 0 | 31 | 4 | 0
3 | Nc1nccc(-c2c(-c3ccc(F)cc3)ncn2C2CCN(Cc3ccccc3)CC2)n1 [SB-219980] | 17 | 58 | 18 | 0 | 19 | 0 | 21 | 0 | 0 | 0
4 | CNc1nc(-c2ccc3c(N)n[nH]c3c2)cc(N2C[C@@H](C(=O)NC3CCCCC3)OC[C@H]2C)n1 [GSK2375584] | 14 | 0 | 27 | 15 | 24 | 0 | 1 | 0 | 8 | 0
5 | CNCc1ccc2nc(NC(=O)c3ccc(C(C)(C)C)cc3)cn2c1 | 1 | 6 | 17 | 31 | 9 | 1 | 0 | 0 | 0 | 6
6 | CC(C)c1cc(-c2ccc3c(N)n[nH]c3c2)nc(N)n1 [GSK2250882] | 18 | 4 | 25 | 0 | 0 | 1 | 0 | 0 | 26 | 0
7 | Cc1ccccc1Cn1ccn2c(=O)cc(N3CCOCC3)nc12 [GSK2269905] | 19 | 0 | 23 | 0 | 20 | 4 | 0 | 15 | 14 | 0
8 | CC(=O)c1c(C)c2cnc(Nc3ccn(C)n3)nc2n(C2CCCC2)c1=O | 0 | 6 | 0 | 0 | 0 | 0 | 0 | 15 | 17 | 9
9 | CNC(=O)c1ccc(C)c(-n2c(C)cc(OCc3ccc(F)cc3F)c(Br)c2=O)c1 | 0 | 0 | 0 | 0 | 13 | 0 | 0 | 0 | 0 | 0
10 | Cc1nccc(-c2c(-c3ccc(F)cc3)ncn2CCCN2CCOCC2)n1.Cl [SB-282975] | 0 | 15 | 0 | 34 | 0 | 6 | 8 | 0 | 96.5 | 25
11 | CS(=O)(=O)Cc1ccc(Nc2nccc(-c3c(-c4cccc(NC(=O)C5CCCCC5)c4)nn4ncccc34)n2)cc1 [GSK350559] | 0 | 42 | 25 | 22 | 74 | 2 | 0 | 0 | 3 | 0
12 | COc1ccc(CSc2nnc(-c3ccc4c(c3)CCO4)o2)cc1 | 13 | 0 | 18 | 0 | 0 | 0 | 0 | 0 | 0 | 6
13 | CS(=O)(=O)CCNCc1nc(-c2ccc3ncnc(Nc4ccc(OCc5ccccc5)c(Cl)c4)c3c2)cs1.Cl [GW582764] | 8 | 0 | 100 | 58 | 97.8 | 0 | 0 | 0 | 0 | 0
14 | NS(=O)(=O)c1cccc(N/C=C2\C(=O)Nc3ccc(S(=O)(=O)Cc4c(Cl)cccc4Cl)cc32)c1 [GSK398099] | 15 | 44 | 0 | 0 | 37 | 0 | 0 | 24 | 48 | 0
15 | CSc1ccc(-c2nc3n(c2-c2ccncc2)CCC3)cc1 [SKF-105561] | 21 | 15 | 0 | 0 | 3 | 0 | 0 | 0 | 0 | 0
16 | CC[C@@H]1CO[C@H](C(=O)Nc2ccccc2)CN1c1cc(-c2ccc3c(N)n[nH]c3c2)nc(NC)n1 [GSK2376236] | 16 | 3 | 8 | 0 | 18 | 0 | 0 | 8 | 42 | 7
17 | Cc1ccc(NC(=O)Nc2ccc(Cl)cc2)cc1-c1ccc(C(=O)Nc2ccncc2)cc1 [GSK1398472] | 23 | 2 | 25 | 0 | 0 | 0 | 0 | 15 | 3 | 0

Row | Compound | %Inh (EPHB4) [%] | %Inh (EPHB6) [%] | %Inh (ERBB2) [%] | %Inh (ERBB3) [%] | %Inh (ERBB4) [%] | %Inh (ERK1) [%] | %Inh (ERK2) [%] | %Inh (ERK3) [%] | %Inh (ERK4) [%] | %Inh (ERK5) [%]
18 | COc1ccc(-c2coc3ccc(-c4nnc(C)o4)cc23)cc1 | 24 | 0 | 0 | 0 | 0 | 0 | 0 | 0 | 1 | 1
19 | COc1nccc(-c2c(-c3ccc(F)cc3)ncn2CCCN2CCOCC2)n1 [SB-282852] | 0 | 17 | 40 | 46 | 4 | 0 | 0 | 0 | 0 | 0
20 | Cn1cncc1-c1cc2c(Nc3ccc(OCc4ccccc4)cc3)ncnc2cn1 [GW281179] | 17 | 21 | 99.6 | 75 | 70 | 0 | 0 | 0 | 0 | 0
21 | COC(=O)C(Cc1ccccc1)NC(=O)NC1CCN(c2ccnc(Nc3ccc(F)cc3)n2)C1 (stereo not shown) [GSK1379714] | 0 | 72 | 51 | 28 | 42 | 14 | 0 | 0 | 12 | 0
22 | Cc1cnc(N)c(/C=C/c2cncc(C(=O)NCCc3ccc(Cl)cc3Cl)c2)c1.Cl [GSK190937] | 9 | 0 | 7 | 0 | 0 | 7 | 0 | 0 | 6 | 0
23 | CNc1nc(-c2ccc3c(N)n[nH]c3c2)cc(N2C[C@@H](C(=O)Nc3ccccc3)CC[C@H]2C)n1 [GSK2298859] | 14 | 9 | 12 | 0 | 19 | 0 | 0 | 6 | 0 | 0
24 | COc1ccc(Nc2nccc(NCCNC(=O)Nc3cc(C)ccc3C)n2)cc1 [GSK1379899] | 8 | 0 | 1 | 0 | 0 | 1 | 0 | 0 | 0 | 0
25 | CC(=O)c1c(C)c2cnc(Nc3ccc(N4CCNCC4)cn3)nc2n(C2CCCC2)c1=O | 23 | 17 | 9 | 0 | 0 | 0 | 0 | 89 | 25 | 0
26 | COc1cccc(NC(=O)Nc2ccc(C)c(-c3ccc(C(=O)Nc4ccncc4)cc3)c2)c1 [GSK1398474] | 8 | 26 | 0 | 0 | 25 | 7 | 0 | 7 | 1 | 0
27 | COC(=O)c1cccc(NC(=O)NC2CCN(c3ccnc(Nc4ccc(F)cc4)n3)C2)c1 (stereo not shown) [GSK1379725] | 0 | 0 | 16 | 0 | 0 | 0 | 0 | 0 | 0 | 0
28 | O=C(Nc1n[nH]c2nc(-c3cccs3)c(Br)cc12)C1CC1 [SB-735297] | 0 | 39 | 0 | 0 | 0 | 0 | 0 | 0 | 0 | 0
29 | COc1cccc(CNC(=O)NC2CCN(c3ccnc(Nc4ccc(F)cc4)n3)C2)c1 (stereo not shown) [GSK1379723] | 2 | 15 | 2 | 0 | 22 | 0 | 0 | 10 | 0 | 0
30 | Cc1cccc2c(-c3ccncn3)c(-c3ccc(F)cc3)nn12 [GW515532] | 2 | 21 | 0 | 0 | 0 | 0 | 0 | 0 | 1 | 0
31 | Cc1c(Cn2c3ccccc3n3c(=O)cc(N4CCOCC4)nc23)cccc1C(F)(F)F [GSK2306394] | 0 | 0 | 0 | 0 | 60 | 36 | 0 | 0 | 100 | 0
32 | FC(F)(F)c1ccccc1-c1cc(-c2c[nH]nc2-c2ccccn2)ccn1 [GW679396] | 0 | 100 | 8 | 0 | 0 | 0 | 0 | 11 | 21 | 0
33 | CCn1c(-c2c(N)noc2C)nc2cnccc21 [SB-737856] | 54 | 0 | 31 | 0 | 0 | 0 | 9 | 100 | 16 | 0
34 | CN1c2ccc(-c3ccc(C(N)=O)cc3)cc2-c2[nH]ncc2S1(=O)=O | 18 | 23 | 12 | 14 | 14 | 0 | 4 | 0 | 0 | 0
